Data: PubChem BioAssay (Tox21)
Values joined by “and” are separate entries in the source; they are usually repeats but may differ in a detail not shown here. Equal entries are not always repeated. Inconclusive results are not listed. Active and inactive are the calls of the source. The call rests on the fitted dose curve; in most records, active means well fitted curve in the direction sought with a large enough effect in the repeat runs; inconclusive means weak or mixed curves; inactive means no such curve, though single readings can be large; an effect the other way counts as inactive or inconclusive.

Legend:
[1] = qHTS RealTime-Glo MT Cell Viability Assay in HEK293 cells - 40 hour (AID 1224874); conditions: RealTime-Glo luminescence; max response: stronger effect = lower value; further: nearly all actives have a fitted effect of over 50% in size; further: potency means the concentration at half of the fitted maximal effect
Method in brief: (§1)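 Tox21 screen in HEK293 using RealTime-Glo MT chemistry, with cells and reagent co-dispensed. Luminescence proportional to viable cell number was captured at intervals during 40 h compound exposure at 37 C.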

[2] = A CellTox Green Cytotoxicity Assay to monitor cytotoxicity in HepG2 cells - 16 hour (AID 1224876); further: nearly all actives have a fitted effect of over 45% in size; further: potency means the concentration at half of the fitted maximal effect
Method in brief: (§2)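 Nonlytic assay: viable cells exclude the dye, so fluorescence scales with cell death. HepG2 at 600 cells/well, compounds added after 5 h, signal read across 40 h.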

[3] = qHTS RealTime-Glo MT Cell Viability Assay in HepG2 cells - 32 hour (AID 1224877); further: nearly all actives have a fitted effect of over 55% in size; further: potency means the concentration at half of the fitted maximal effect
Method in brief: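 Luminescence read-out: viable HepG2 cells reduce a prosubstrate to a NanoLuc substrate, giving a signal proportional to live cell number. Reads taken at 0, 8, 16, 24, 32 and 40 h of compound exposure at 37 C.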

[4] = A CellTox Green Cytotoxicity Assay to monitor cytotoxicity in HepG2 cells - 24 hour (AID 1224878); further: nearly all actives have a fitted effect of over 45% in size; further: potency means the concentration at half of the fitted maximal effect
Method in brief: as §2

[5] = A CellTox Green Cytotoxicity Assay to monitor cytotoxicity in HepG2 cells - 40 hour (AID 1224879); further: nearly all actives have a fitted effect of over 40% in size; further: potency means the concentration at half of the fitted maximal effect
Method in brief: as §2

[6] = qHTS RealTime-Glo MT Cell Viability Assay in HEK293 cells - 0 hour (AID 1224880); further: top concentration of the series differs between compounds; nearly all actives have a fitted effect of over 45% in size
Method in brief: as §1

[7] = A CellTox Green Cytotoxicity Assay to monitor cytotoxicity in HEK293 cells - 32 hour (AID 1224881); further: nearly all actives have a fitted effect of over 40% in size; further: potency means the concentration at half of the fitted maximal effect
Method in brief: (§3)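 Seeding of HEK293 cells together with cytotoxicity dye preceded a 5 h incubation at 37 C/5% CO2. Test compounds in DMSO were then added and fluorescence monitored across 40 h.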

[8] = A CellTox Green Cytotoxicity Assay to monitor cytotoxicity in HepG2 cells - 0 hour (AID 1224882); further: nearly all actives have a fitted effect of over 35% in size
Method in brief: as §2

[9] = A CellTox Green Cytotoxicity Assay to monitor cytotoxicity in HepG2 cells - 32 hour (AID 1224883); further: nearly all actives have a fitted effect of over 50% in size; further: potency means the concentration at half of the fitted maximal effect
Method in brief: as §2

[10] = A CellTox Green Cytotoxicity Assay to monitor cytotoxicity in HEK293 cells - 24 hour (AID 1224875); further: nearly all actives have a fitted effect of over 45% in size; further: potency means the concentration at half of the fitted maximal effect; on activity change: series mostly up to about 77 µM
Method in brief: as §3
On the % scale 0 is the no-effect control and ±100 the full control effect.

CCCC(C)CCC(C)=O (centres undefined)
inactive: max response [1] 12.6% | Potency [2] | Potency [3] | Potency [4] | Potency [5] | Potency [6] | Potency [7] | Potency [8] | Potency [9]

CCC1CCCCC1
inactive: max response [1] -1.07% | Potency [10] | Potency [3] | Potency [4] | Potency [5] | Potency [6] | Potency [7] | Potency [8] | Potency [9]

O=C=NCc1cccc(CN=C=O)c1
inactive: max response [1] 3.93% | cytotoxicity increase [2] 2.28% [at 15.8 µM] | activity change, negative = cytotoxic [3] 0.5% [at 15.8 µM] | cytotoxicity [4] 0.14% [at 15.8 µM] | cytotoxicity increase [5] -0.536% [at 15.8 µM] | activity change, negative = cytotoxicity [6] 5.7% [at 15.8 µM] | cytotoxicity increase [7] -11.9% [at 15.8 µM] | cytotoxicity [8] 0.25% [at 15.8 µM] | cytotoxicity increase [9] -2.41% [at 15.8 µM]

CCCCCCCCCCCCCC[n+]1ccccc1
active: Potency [1] 1.74 µM | Potency [10] 38.9 µM | Potency [3] 12.3 µM | Potency [4] 15.5 µM | Potency [5] 11 µM | Potency [7] 34.7 µM | Potency [9] 11 µM
inactive: Potency [6] | Potency [8]

COc1ccc(C#N)cc1
inactive: max response [1] -13.1% | Potency [10] | Potency [3] | Potency [4] | Potency [5] | Potency [6] | Potency [7] | Potency [8] | Potency [9]

CC(=O)C=O
inactive: max response [1] 3.76% | Potency [10] | Potency [6] | Potency [7] | Potency [8] | Potency [9]

CCCCCCCCCCCCCCCCCO
inactive: max response [1] 0.671% | activity change [10] -19.9% [at 15.8 µM, stronger effect = higher value] | activity change, negative = cytotoxic [3] -2.69% [at 15.8 µM] | cytotoxicity increase [5] 4.05% [at 15.8 µM] | activity change, negative = cytotoxicity [6] -0.227% [at 15.8 µM] | cytotoxicity increase [7] -22.2% [at 15.8 µM] | cytotoxicity [8] -1.06% [at 15.8 µM] | cytotoxicity increase [9] 6.48% [at 15.8 µM]

CCC(C)C(=O)OC (centres undefined)
inactive: max response [1] 4.5% | Potency [10] | Potency [4] | Potency [5] | Potency [6] | Potency [7] | Potency [8] | Potency [9]

COc1cccc(O)c1
inactive: max response [1] 11.4% | Potency [2] | Potency [3] | Potency [4] | Potency [5] | Potency [6] | Potency [7] | Potency [8] | Potency [9]

CN(C)CCCN1c2ccccc2CCc2ccccc21
inactive: Potency [10] | Potency [3] | Potency [7] | Potency [8]
active: Potency [1] 54.9 µM | Potency [4] 49 µM | Potency [5] 54.9 µM | Potency [9] 54.9 µM

Cc1c(C(=O)O)cccc1[N+](=O)[O-]
inactive: max response [1] -5.1% | Potency [10] | Potency [3] | Potency [4] | Potency [6] | Potency [7] | Potency [8] | Potency [9]

C=CC(=O)OCC(O)COc1ccccc1 (centres undefined)
inactive: max response [1] 8.54% | Potency [10] | Potency [3] | Potency [4] | Potency [6] | Potency [8] | Potency [9]

CCO[Si](C)(C)OCC
inactive: max response [1] -0.247% | Potency [10] | Potency [3] | Potency [4] | Potency [6] | Potency [7] | Potency [8] | Potency [9]

CCOC(=O)CC(C)O (centres undefined)
inactive: max response [1] 5.55% | Potency [2] | Potency [3] | Potency [4] | Potency [5] | Potency [6] | Potency [7] | Potency [8] | Potency [9]

Clc1ccc(C(Cn2ccnc2)OCc2ccsc2Cl)c(Cl)c1 (centres undefined)
active: Potency [1] 16.9 µM | Potency [4] 21.3 µM | Potency [9] 23.9 µM
inactive: Potency [10] | Potency [6] | Potency [8]

N[C@@H](CSSC[C@H](N)C(=O)O)C(=O)O
inactive: max response [1] 2.95% | activity change [10] 7.29% [at 0.29 µM, stronger effect = higher value] | activity change, negative = cytotoxic [3] -2.71% [at 0.29 µM] | cytotoxicity increase [5] 5.29% [at 0.29 µM] | activity change, negative = cytotoxicity [6] 18.3% [at 0.29 µM] | cytotoxicity increase [7] 2.69% [at 0.29 µM]

CSc1ccc2c(c1)N(CCC1CCCCN1C)c1ccccc1S2 (centres undefined)
active: Potency [1] 15.4 µM | Potency [2] 54.7 µM and 26.8 µM | Potency [3] 43.5 µM and 26.8 µM | Potency [4] 38.7 µM and 23.9 µM | Potency [5] 34.5 µM and 23.9 µM | Potency [7] 30.8 µM | Potency [9] 34.5 µM and 23.9 µM
inactive: Potency [8]

CC(C)(C)C1=CC(=O)C=C(C(C)(C)C)C1=O
inactive: max response [1] 11.2% | Potency [2] | Potency [3] | Potency [4] | Potency [5] | Potency [6] | Potency [8] | Potency [9]

CC1(C)C(=O)N(CO)C(=O)N1CO
inactive: max response [1] 2.01% | Potency [2] | Potency [4] | Potency [5] | Potency [6] | Potency [8] | Potency [9]

C=C[C@](C)(O)CC[C@@H]1[C@@]2(C)CCCC(C)(C)[C@@H]2CC[C@@]1(C)O
active: Potency [1] 21.9 µM | Potency [2] 54.9 µM | Potency [3] 54.9 µM | Potency [4] 49 µM | Potency [7] 43.6 µM | Potency [9] 49 µM
inactive: Potency [6] | Potency [8]

CC(C(O)c1ccccc1)N(C)CCOC(c1ccccc1)c1ccccc1 (centres undefined)
active: Potency [1] 23.9 µM | Potency [2] 23.9 µM | Potency [4] 26.8 µM | Potency [5] 26.8 µM | Potency [7] 26.8 µM | Potency [9] 26.8 µM
inactive: Potency [6]

O=C1NC2CCCCN2C12CCN(CCCN1c3ccccc3CCc3ccc(Cl)cc31)CC2 (centres undefined)
active: Potency [1] 8.49 µM | Potency [2] 23.9 µM | Potency [3] 23.9 µM | Potency [4] 23.9 µM | Potency [7] 21.3 µM | Potency [9] 23.9 µM
inactive: Potency [6] | Potency [8]
